# Measured values as given in PubChem BioAssay (EPA / NIEHS).
# Values joined by “and” are separate entries in the source; they are usually repeats but may differ in a detail not shown here. Equal entries are not always repeated. Records with an inconclusive call do not appear. A structure can be active in one record and inactive in another. Active and inactive are the calls of the source. How the source made its calls: active means hit-call score of the fitted dose curve at least 0.9, where 1 is the maximum; inconclusive means response in the unintended direction; inactive means score below 0.9.
# Columns and labels:
# [1] = target: human CYP2D6, CYP2D6 (gene 1565) (UniProt P10635); experiment: NVS_ADME_hCYP2D6: NovaScreen (NVS) CYP450-related Enzyme Activity (ADME) Assay for human CYP2D6 (AID 2283107)
# How it was run: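 Biochemical fluorescence assay, insect-cell-derived enzyme. Read at 1 h; inhibition taken from loss of signal against acetonitrile. Screened at 10 uM in duplicate, with concentration series for actives.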
# [2] = target: human CYP2C9, CYP2C9 (gene 1559) (UniProt P11712); experiment: NVS_ADME_hCYP2C9: NovaScreen (NVS) CYP450-related Enzyme Activity (ADME) Assay for human CYP2C9 (AID 2283108)
# How it was run: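 Recombinant human CYP2C9 expressed in SF9 cells, fluorogenic substrate, fluorescence read 0.75 h after dosing. Chemicals first run in duplicate at 10 uM, with actives followed in concentration series; loss of signal versus acetonitrile baseline.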
# [3] = target: Cytochrome P450 2C19 (Homo sapiens) (UniProt P33261); experiment: NVS_ADME_hCYP2C19: NovaScreen (NVS) CYP450-related Enzyme Activity (ADME) Assay for human CYP2C19 (AID 2283113);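 further: potency for inhibition seen as loss of fluorescent signal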
# How it was run: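 Biochemical CYP2C19 inhibition screen: insect-cell recombinant protein plus fluorescent substrate, 1 h, fluorescence intensity. Acetonitrile defined baseline activity. Single 10 uM concentration in duplicate, with concentration-response follow-up for actives.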
# [4] = target: rat CYP2A2, Cyp2a2 (gene 24895) (UniProt P15149); experiment: NVS_ADME_rCYP2A2: NovaScreen (NVS) CYP450-related Enzyme Activity (ADME) Assay for rat CYP2A2 (AID 2283116)
# Chain of rat CYP2A2, Cyp2a2 (gene 24895) (P15149 whole entry, looked up): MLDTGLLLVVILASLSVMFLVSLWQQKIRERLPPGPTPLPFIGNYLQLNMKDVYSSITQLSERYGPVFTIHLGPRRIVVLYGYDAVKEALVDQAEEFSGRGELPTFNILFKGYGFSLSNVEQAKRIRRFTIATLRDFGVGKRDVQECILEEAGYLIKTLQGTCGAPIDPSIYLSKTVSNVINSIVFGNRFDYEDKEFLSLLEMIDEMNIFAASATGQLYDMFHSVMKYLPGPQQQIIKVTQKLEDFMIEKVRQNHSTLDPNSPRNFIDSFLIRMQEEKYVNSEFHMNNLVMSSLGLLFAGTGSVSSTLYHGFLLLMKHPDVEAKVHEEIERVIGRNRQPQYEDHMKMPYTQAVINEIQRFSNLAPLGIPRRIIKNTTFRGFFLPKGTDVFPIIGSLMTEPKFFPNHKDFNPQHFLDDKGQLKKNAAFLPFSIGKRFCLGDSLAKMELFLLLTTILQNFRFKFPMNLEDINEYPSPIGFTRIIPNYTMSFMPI
# How it was run: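 Cell-free recombinant rat CYP2A2 activity with fluorogenic substrate, fluorescence read 0.2 h after dosing. Chemicals screened at 10 uM in duplicate, hits then run in concentration-response up to 20 uM; signal loss versus acetonitrile baseline.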
# [5] = target: rat CYP2C11, Cyp2c11 (gene 29277) (UniProt P08683); experiment: NVS_ADME_rCYP2C11: NovaScreen (NVS) CYP450-related Enzyme Activity (ADME) Assay for rat CYP2C11 (AID 2283118)
# Chain of rat CYP2C11, Cyp2c11 (gene 29277) (P08683 whole entry, looked up): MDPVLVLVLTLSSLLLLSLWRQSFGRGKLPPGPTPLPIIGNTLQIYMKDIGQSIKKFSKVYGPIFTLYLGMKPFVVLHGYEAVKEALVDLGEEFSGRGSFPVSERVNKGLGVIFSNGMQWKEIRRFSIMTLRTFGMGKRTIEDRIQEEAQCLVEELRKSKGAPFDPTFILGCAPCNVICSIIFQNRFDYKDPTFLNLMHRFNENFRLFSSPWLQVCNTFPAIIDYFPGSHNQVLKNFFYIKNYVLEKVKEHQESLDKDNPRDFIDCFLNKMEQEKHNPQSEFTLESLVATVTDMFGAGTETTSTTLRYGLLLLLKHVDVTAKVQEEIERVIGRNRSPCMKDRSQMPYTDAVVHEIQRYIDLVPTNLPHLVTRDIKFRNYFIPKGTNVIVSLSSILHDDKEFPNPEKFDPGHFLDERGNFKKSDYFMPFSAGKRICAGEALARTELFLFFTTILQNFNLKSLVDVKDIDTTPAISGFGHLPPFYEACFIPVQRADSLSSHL
# How it was run: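 Cell-free recombinant rat enzyme with fluorescent substrate; readout 0.33 h after dosing, loss of signal versus acetonitrile control. Initial duplicate single-point at 10 uM; actives rerun in concentration series.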
# [6] = tested on: rat CYP2C6, gene 293989; experiment: NVS_ADME_rCYP2C6: NovaScreen (NVS) CYP450-related Enzyme Activity (ADME) Assay for rat CYP2C6 (AID 2283120)
# How it was run: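 Cell-free recombinant rat CYP2C6 with fluorogenic substrate, read by fluorescence 1 h after dosing; acetonitrile as negative control. Primary screen at 10 uM in duplicate, actives then in concentration-response up to 20 uM.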
# [7] = tested on: rat CYP3A1, gene 25642; experiment: NVS_ADME_rCYP3A1: NovaScreen (NVS) CYP450-related Enzyme Activity (ADME) Assay for rat CYP3A1 (AID 2283126)
# How it was run: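 Cell-free recombinant CYP assay with fluorescent substrate, read 0.5 h after dosing. Screened at 10 uM in duplicate, hits at up to 20 uM in concentration-response; loss of signal versus acetonitrile baseline.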
# [8] = target: human Beta-secretase (BACE), BACE1 (gene 23621) (UniProt P56817); experiment: NVS_ENZ_hBACE: NovaScreen (NVS) Enzymatic Assay for human Beta-secretase (BACE) (AID 2283140);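 further: hits are inhibitors that reduce fluorescent substrate signal versus DMSO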
# Chain of human Beta-secretase (BACE), BACE1 (gene 23621) (P56817 whole entry, looked up): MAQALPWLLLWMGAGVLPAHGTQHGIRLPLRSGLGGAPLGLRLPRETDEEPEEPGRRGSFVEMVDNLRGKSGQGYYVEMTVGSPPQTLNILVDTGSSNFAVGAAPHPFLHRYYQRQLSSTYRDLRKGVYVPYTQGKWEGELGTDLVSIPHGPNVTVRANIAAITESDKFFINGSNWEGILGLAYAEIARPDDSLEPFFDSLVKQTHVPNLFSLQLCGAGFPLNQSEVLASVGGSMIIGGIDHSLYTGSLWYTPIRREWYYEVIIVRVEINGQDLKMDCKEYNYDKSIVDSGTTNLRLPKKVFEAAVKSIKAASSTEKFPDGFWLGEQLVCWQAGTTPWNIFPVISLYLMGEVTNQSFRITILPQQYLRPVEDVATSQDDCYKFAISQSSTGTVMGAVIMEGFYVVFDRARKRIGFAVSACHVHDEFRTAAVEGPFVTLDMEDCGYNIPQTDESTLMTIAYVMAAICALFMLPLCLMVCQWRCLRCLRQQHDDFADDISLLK
# How it was run: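 Cell-free fluorescence-intensity assay of recombinant BACE1 expressed in SF9 cells, read 1 hour after dosing. Loss of signal indicates reduced protease activity, fitted relative to DMSO negative control. Primary screen at 25 uM in duplicate; actives followed in concentration series.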
# [9] = target: human AKT serine/threonine Kinase 1 (AKT1), AKT1 (gene 207) (UniProt P31749); experiment: NVS_ENZ_hAKT1: NovaScreen (NVS) Enzymatic Assay for human AKT serine/threonine Kinase 1 (AKT1) (AID 2283138)
# Chain of human AKT serine/threonine Kinase 1 (AKT1), AKT1 (gene 207) (P31749 whole entry, looked up): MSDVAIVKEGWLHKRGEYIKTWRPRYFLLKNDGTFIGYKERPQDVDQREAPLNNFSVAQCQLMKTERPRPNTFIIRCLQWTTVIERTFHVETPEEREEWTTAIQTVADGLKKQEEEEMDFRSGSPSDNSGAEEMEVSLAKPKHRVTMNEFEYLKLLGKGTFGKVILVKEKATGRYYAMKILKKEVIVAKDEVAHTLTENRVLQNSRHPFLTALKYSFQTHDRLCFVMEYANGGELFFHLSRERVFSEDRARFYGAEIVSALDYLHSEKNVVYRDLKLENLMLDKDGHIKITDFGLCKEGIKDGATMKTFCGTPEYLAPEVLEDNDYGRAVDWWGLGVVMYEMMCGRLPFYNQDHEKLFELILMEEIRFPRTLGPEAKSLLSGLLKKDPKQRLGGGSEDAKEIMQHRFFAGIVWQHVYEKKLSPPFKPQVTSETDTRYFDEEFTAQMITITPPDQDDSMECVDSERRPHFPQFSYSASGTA
# How it was run: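 Cell-free recombinant enzyme with substrate; activity read by fluorescence intensity after electrophoretic mobility shift separating substrate from product, 1 h after dosing. Single-concentration duplicates at 25 uM, then singleton concentration-response up to 50 uM; loss of signal versus DMSO.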
# [10] = target: rat CYP3A2, Cyp3a2 (gene 266682) (UniProt P05183); experiment: NVS_ADME_rCYP3A2: NovaScreen (NVS) CYP450-related Enzyme Activity (ADME) Assay for rat CYP3A2 (AID 2283128)
# How it was run: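 Cell-free rat CYP3A2 enzyme assay with fluorescent substrate, read 0.5 h after dosing. Primary duplicate screen at 10 uM; actives run in concentration-response up to 20 uM, relative to acetonitrile baseline.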
# [11] = target: human Caspase 4 (CASP4), CASP4 (gene 837) (UniProt P49662); experiment: NVS_ENZ_hCASP4: NovaScreen (NVS) Enzymatic Assay for human Caspase 4 (CASP4) (AID 2283143)
# Chain of human Caspase 4 (CASP4), CASP4 (gene 837) (P49662 whole entry, looked up): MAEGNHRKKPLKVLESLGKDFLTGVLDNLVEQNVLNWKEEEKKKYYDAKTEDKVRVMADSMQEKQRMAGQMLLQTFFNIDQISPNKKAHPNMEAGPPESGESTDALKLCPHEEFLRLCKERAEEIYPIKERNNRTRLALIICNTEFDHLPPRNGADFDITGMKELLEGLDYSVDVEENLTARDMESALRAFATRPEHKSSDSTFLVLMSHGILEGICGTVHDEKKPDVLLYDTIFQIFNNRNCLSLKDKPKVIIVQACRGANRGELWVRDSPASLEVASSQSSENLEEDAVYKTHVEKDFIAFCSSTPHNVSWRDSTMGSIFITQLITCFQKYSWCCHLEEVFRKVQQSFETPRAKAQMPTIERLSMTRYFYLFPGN
# How it was run: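 The cell-free assay used E. coli-expressed enzyme with a fluorogenic substrate, read 2 h after dosing. Signal loss was scored versus DMSO. Screening was in duplicate at 25 uM, then singleton concentration-response up to 50 uM.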
# [12] = target: human Caspase 8 (CASP8), CASP8 (gene 841) (UniProt Q14790); experiment: NVS_ENZ_hCASP8: NovaScreen (NVS) Enzymatic Assay for human Caspase 8 (CASP8) (AID 2283146)
# Chain of human Caspase 8 (CASP8), CASP8 (gene 841) (Q14790 whole entry, looked up): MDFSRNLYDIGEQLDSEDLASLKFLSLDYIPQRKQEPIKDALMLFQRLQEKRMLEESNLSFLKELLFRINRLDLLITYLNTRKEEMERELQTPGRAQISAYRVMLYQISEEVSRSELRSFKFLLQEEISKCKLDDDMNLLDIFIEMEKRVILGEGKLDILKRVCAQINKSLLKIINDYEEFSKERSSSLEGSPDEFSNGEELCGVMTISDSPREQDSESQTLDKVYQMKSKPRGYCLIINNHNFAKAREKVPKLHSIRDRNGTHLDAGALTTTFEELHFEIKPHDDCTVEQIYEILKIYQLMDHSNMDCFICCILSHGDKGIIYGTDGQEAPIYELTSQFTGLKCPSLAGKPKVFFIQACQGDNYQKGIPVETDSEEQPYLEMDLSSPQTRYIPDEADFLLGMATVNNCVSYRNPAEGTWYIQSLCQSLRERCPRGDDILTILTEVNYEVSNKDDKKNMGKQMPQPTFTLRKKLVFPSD
# How it was run: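 E. coli-expressed enzyme was used in a cell-free fluorogenic substrate assay read 1 h after dosing. Loss of signal was scored relative to DMSO, and the primary screen was run in duplicate at 25 uM.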
# [13] = target: human Caspase 5 (CASP5), CASP5 (gene 838) (UniProt P51878); experiment: NVS_ENZ_hCASP5: NovaScreen (NVS) Enzymatic Assay for human Caspase 5 (CASP5) (AID 2283137)
# Chain of human Caspase 5 (CASP5), CASP5 (gene 838) (P51878 whole entry, looked up): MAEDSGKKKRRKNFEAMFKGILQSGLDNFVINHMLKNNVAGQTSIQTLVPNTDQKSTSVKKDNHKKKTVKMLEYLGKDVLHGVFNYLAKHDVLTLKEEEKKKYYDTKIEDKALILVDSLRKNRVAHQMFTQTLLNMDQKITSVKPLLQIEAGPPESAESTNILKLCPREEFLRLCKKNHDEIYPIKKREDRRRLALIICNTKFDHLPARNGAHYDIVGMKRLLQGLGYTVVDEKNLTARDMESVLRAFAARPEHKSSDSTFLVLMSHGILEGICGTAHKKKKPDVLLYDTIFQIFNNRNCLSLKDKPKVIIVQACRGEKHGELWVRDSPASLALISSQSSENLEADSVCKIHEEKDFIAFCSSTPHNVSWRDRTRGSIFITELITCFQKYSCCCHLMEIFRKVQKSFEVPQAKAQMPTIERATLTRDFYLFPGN
# How it was run: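 Recombinant E. coli-expressed human caspase 5 in a cell-free enzyme assay; fluorescence intensity read 2 hours after chemical dosing. Single-concentration duplicate screen at 25 uM, then concentration-response up to 50 uM for hits; DMSO negative control.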
# [14] = target: Caspase-3 (Homo sapiens) (UniProt P42574); experiment: NVS_ENZ_hCASP3: NovaScreen (NVS) Enzymatic Assay for human Caspase 3 (CASP3) (AID 2283139)
# Chain of Caspase-3 (Homo sapiens) (P42574 whole entry, looked up): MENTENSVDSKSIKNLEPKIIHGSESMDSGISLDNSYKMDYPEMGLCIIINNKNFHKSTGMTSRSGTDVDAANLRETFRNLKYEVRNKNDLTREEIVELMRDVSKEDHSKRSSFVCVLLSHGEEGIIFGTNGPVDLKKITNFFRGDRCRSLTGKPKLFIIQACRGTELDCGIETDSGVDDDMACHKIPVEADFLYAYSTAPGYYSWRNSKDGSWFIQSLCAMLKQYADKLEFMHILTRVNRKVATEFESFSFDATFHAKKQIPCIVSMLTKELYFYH
# How it was run: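 Recombinant human caspase-3 from E. coli with a fluorogenic substrate, read by fluorescence 1 h after dosing. Primary screen in duplicate at 25 uM. Actives (for example ≥30% inhibition) rerun as concentration-response up to 50 uM.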
# [15] = target: human AKT serine/threonine Kinase 2 (AKT2), AKT2 (gene 208) (UniProt P31751); experiment: NVS_ENZ_hAKT2: NovaScreen (NVS) Enzymatic Assay for human AKT serine/threonine Kinase 2 (AKT2) (AID 2283141)
# How it was run: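 Cell-free fluorescence/electrophoretic mobility shift readout of recombinant human AKT2 activity, 1 h after chemical dosing. Duplicate primary screen at 25 uM, then singleton concentration-response up to 50 uM; loss of signal versus DMSO baseline.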
# [16] = target: human Colony Stimulating Factor 1 Receptor (CSF1R), CSF1R (gene 1436) (UniProt P07333); experiment: NVS_ENZ_hCSF1R: NovaScreen (NVS) Enzymatic Assay for human Colony Stimulating Factor 1 Receptor (CSF1R) (AID 2283150)
# Chain of human Colony Stimulating Factor 1 Receptor (CSF1R), CSF1R (gene 1436) (P07333 whole entry, looked up): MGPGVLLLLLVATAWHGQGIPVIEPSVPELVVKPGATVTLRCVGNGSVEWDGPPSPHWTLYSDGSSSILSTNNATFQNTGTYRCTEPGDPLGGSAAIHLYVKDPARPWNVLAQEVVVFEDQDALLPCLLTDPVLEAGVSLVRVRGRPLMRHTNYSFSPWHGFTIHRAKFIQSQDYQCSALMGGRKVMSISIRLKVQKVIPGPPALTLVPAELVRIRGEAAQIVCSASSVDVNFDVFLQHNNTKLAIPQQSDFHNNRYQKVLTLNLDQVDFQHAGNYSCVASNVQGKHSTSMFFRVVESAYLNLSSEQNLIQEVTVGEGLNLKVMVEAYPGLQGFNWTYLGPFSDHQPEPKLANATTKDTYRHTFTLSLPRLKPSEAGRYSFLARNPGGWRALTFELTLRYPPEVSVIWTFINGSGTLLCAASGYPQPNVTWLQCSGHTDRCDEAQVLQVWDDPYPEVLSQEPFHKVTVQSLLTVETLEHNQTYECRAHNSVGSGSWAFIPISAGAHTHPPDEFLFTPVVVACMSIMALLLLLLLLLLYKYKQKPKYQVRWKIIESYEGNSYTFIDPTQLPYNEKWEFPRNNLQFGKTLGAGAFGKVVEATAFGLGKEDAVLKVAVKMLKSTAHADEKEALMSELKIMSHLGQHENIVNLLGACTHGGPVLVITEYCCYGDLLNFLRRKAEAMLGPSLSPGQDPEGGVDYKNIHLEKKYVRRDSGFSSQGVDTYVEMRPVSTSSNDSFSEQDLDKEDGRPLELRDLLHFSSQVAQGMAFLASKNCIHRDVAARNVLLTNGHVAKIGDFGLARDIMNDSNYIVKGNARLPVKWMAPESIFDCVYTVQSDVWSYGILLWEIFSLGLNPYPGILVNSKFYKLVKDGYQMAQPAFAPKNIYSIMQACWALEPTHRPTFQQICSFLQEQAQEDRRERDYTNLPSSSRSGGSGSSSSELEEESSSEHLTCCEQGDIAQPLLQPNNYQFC
# How it was run: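 Cell-free recombinant human CSF1R kinase with fluorescent substrate, product separated by electrophoretic mobility shift; read 1 h after dosing. Primary screen at 25 uM in duplicate, actives then in concentration-response up to 50 uM, relative to DMSO.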
# [17] = target: human Casein Kinase 1-delta (CK1D), CSNK1D (gene 1453) (UniProt P48730); experiment: NVS_ENZ_hCK1D: NovaScreen (NVS) Enzymatic Assay for human Casein Kinase 1-delta (CK1D) (AID 2283148)
# Chain of human Casein Kinase 1-delta (CK1D), CSNK1D (gene 1453) (P48730 whole entry, looked up): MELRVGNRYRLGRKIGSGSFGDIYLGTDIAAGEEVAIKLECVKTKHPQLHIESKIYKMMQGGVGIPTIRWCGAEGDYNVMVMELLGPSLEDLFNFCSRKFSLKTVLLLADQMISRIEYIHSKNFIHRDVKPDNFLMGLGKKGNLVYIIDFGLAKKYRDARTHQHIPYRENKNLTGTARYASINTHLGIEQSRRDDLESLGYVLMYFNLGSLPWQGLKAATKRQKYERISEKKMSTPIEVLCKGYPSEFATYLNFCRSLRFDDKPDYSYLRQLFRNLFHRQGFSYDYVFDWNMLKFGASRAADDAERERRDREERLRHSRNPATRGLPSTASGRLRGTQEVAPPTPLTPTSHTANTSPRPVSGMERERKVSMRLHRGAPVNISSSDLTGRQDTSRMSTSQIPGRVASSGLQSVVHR
# How it was run: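 Recombinant human CK1-delta, cell-free; fluorescent substrate with electrophoretic mobility-shift separation of product, read 1 h after dosing. Single 25 uM duplicate screen, then concentration-response up to 50 uM; loss of signal vs DMSO.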
# [18] = target: human Acid Phosphatase 1 (ACP1), ACP1 (gene 52) (UniProt P24666); experiment: NVS_ENZ_hACP1: NovaScreen (NVS) Enzymatic Assay for human Acid Phosphatase 1 (ACP1) (AID 2283136)
# How it was run: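 Recombinant enzyme expressed in Sf9 cells, tested cell-free; activity read by fluorescence with electrophoretic mobility shift separation of substrate and product, 1.5 h after dosing. Primary screen in duplicate at 25 uM, actives then run in concentration series; loss of signal versus DMSO.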
# [19] = target: CDK2 (gene 1017) (UniProt P24941); experiment: NVS_ENZ_hCDK2: NovaScreen (NVS) Enzymatic Assay for human Cyclin-Cependent Kinase 2 (CDK2) (AID 2283144)
# How it was run: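 Cell-free recombinant human CDK2 with fluorescent substrate, product separated by electrophoretic mobility shift; 1 hr read. Primary screen at 25 uM in duplicate, actives retested in concentration-response up to 50 uM; loss of signal versus DMSO.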
smiles,measurement,setting,value
CCN(CC)CCOc1ccc(C(=C(Cl)c2ccccc2)c2ccccc2)cc1,AC50,[1],2.38 µM (active)
same,AC50,[2],6.93 µM (active)
same,AC50,[3],2.68 µM (active) [middle of 4 runs]
same,AC50,[4],3.22 µM (active) and 5.8 µM (active)
same,outcome,[4],inactive
same,AC50,[5],6.05 µM (active) and 5 µM (active) and 325 nM (active)
same,AC50,[6],4.06 µM (active) and 3.54 µM (active) and 4.76 µM (active)
same,AC50,[7],6.26 µM (active)
same,AC50,[8],14.7 µM (active)
CCCCCCCCCCCCCCCCO,AC50,[3],12.6 µM (active)
CC(C)COC(=O)CCCCC(=O)OCC(C)C,AC50,[8],36.1 µM (active)
CCc1nc(N)nc(N)c1-c1ccc(Cl)cc1,outcome,[8],inactive
CCCC(=O)O,outcome,[9],inactive
CC(=O)O[C@]1(C(C)=O)CC[C@H]2[C@@H]3C=C(Cl)C4=CC(=O)[C@@H]5C[C@@H]5[C@]4(C)[C@H]3CC[C@@]21C,AC50,[4],832 nM (active) and 2.03 µM (active) and 1.28 µM (active)
same,AC50,[7],1.2 µM (active)
same,AC50,[10],1.42 µM (active)
CC(C)(C)c1ccccc1,outcome,[8],inactive
O=C(O)c1[nH]n(-c2ccc(S(=O)(=O)O)cc2)c(=O)c1N=Nc1ccc(S(=O)(=O)O)cc1,outcome,[11],inactive
same,AC50,[12],7.11 µM (active)
O=C1CCCCC1,outcome,[13],inactive
same,outcome,[14],inactive
CCCCCCCCCCCCCCOS(=O)(=O)O,AC50,[13],2.27 µM (active)
same,AC50,[9],14.2 µM (active)
same,AC50,[8],1.77 µM (active)
same,AC50,[15],13.3 µM (active)
same,AC50,[16],9.44 µM (active)
Cc1cc(SC2=C(O)C[C@@](CCc3ccc(N)cc3)(C(C)C)OC2=O)c(C(C)(C)C)cc1CO,AC50,[3],7.64 µM (active)
same,outcome,[8],inactive
O=Cc1ccccc1C=O,outcome,[13],inactive
CC(N)=O,outcome,[17],inactive
O=C1c2c(O)cccc2Cc2cccc(O)c21,AC50,[13],0.235 µM (active)
same,outcome,[9],inactive
same,AC50,[14],13.1 µM (active)
same,AC50,[8],1.22 µM (active)
same,AC50,[15],16 µM (active)
same,AC50,[11],4.5 µM (active)
same,AC50,[12],7.92 µM (active)
Cc1cc(Cc2ccc(N)c(C)c2)ccc1N,AC50,[3],7.05 µM (active)
COC(=O)[C@H]1[C@H]2C[C@@H]3c4[nH]c5cc(OC)ccc5c4CCN3C[C@H]2C[C@@H](OC(=O)c2cc(OC)c(OC)c(OC)c2)[C@@H]1OC,AC50,[3],7.91 µM (active)
Nc1nc(Cl)nc2c1ncn2[C@H]1C[C@H](O)[C@@H](CO)O1,outcome,[16],inactive
CN(C)CCCN1c2ccccc2Sc2ccc(Cl)cc21,outcome,[8],inactive
COc1ccc(OC(F)(F)F)cc1CN[C@H]1CCCN[C@H]1c1ccccc1,outcome,[18],inactive
same,outcome,[9],inactive
same,outcome,[19],inactive
same,outcome,[17],inactive
same,outcome,[16],inactive
O=C(O)CC(O)(CC(=O)O)C(=O)O,outcome,[16],inactive
O=C(Oc1ccccc1)c1cccc(C(=O)Oc2ccccc2)c1,outcome,[19],inactive
same,outcome,[17],inactive
C=CCCCCCCCCCCCC,outcome,[17],inactive
CC(C)c1cccc(C(C)C)c1,AC50,[3],10 µM (active)
same,outcome,[12],inactive
Cn1cnc2c1c(=O)[nH]c(=O)n2C,outcome,[13],inactive
CCCCCCCC(=O)OC,outcome,[14],inactive
